Hits are enriched below; roughly 6.5% of the tested compounds scored in any of these assays.
PMK inhibit = S. pneumoniae PMK inhibitors, primary screen, biochemical, mevalonate pathway, pilot trial included; purified PMK, PK/LDH-coupled NADH absorbance 340 nm; 65,000 compounds, 0.49% hits; phosphomevalonate kinase (Streptococcus pneumoniae D39); inhibition, % at 10 µM; AID 539, 2006;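 active = top-ranked compounds by inhibition in the single 10 µM screen, taking a fixed number of the strongest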;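 also: 0% = full reaction with DMSO carrier and 100% = background rate without enzyme reaction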
Abs 340nm = compound light absorbance at 340 nm, profiling panel, artefact control, biochemical, MLSMR library, data from PS, PMK, MK assays | fold change at 10 µM | AID 708, 2007 | 65,000 tested, under 10 active | compound absorbance at 340 nm, fold over control;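 active = at 10 µM dose, initial 340 nm absorbance at least 2 fold that of control wells; inactive = change under 2 fold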;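 also: initial absorbance extrapolated from kinetic A340 decline of NADH oxidation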
Fluor 339 460 = intrinsic fluorescence of library compounds, ex339/em460 – biochemical, MLSMR library, data from DPM-DC assay, artefact control, profiling panel; fluorescence fold increase at 10 µM; compound autofluorescence, ex339/em460 nm, NADH buffer; hits give high values; 1 = no-compound wells, NADH background; 65,000 compounds, 5.5% hits;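 active = at 10 µM, mean starting fluorescence two-fold or more over control wells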;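 also: signal is the first read of a kinetic run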
Spn MK inh = S. pneumoniae MK inhibitors, primary screen, biochemical, PK/LDH-coupled NADH absorbance; purified MK, PK/LDH-coupled NADH absorbance 340 nm; inhibition, % at 10 µM; 65,000 compounds, 0.48% hits;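 active = ranked among the strongest by inhibition in the single 10 µM screen, a fixed top-ranked set picked for dose follow-up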
NADH coupling = inhibitors of PK/LDH coupling enzymes, profiling panel, artefact control, biochemical, MLSMR library | coupled PK/LDH NADH assays, four targets | IC50, µM (top dose mostly 10 µM), inactives show at the highest dose inhibition | 65,000 compounds, 0.02% hits | AID 774, 2007;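 active = single-dose screening hits from any of four coupled enzyme assays that gave an IC50 when retested across doses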;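 also: the DPM-DC format reads NADH fluorescence rather than 340 nm absorbance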
DPM-DC inhibit = S. pneumoniae DPM-DC inhibitors, primary screen, biochemical, PK/LDH-coupled NADH fluorescence; purified DPM-DC; calls only at 10 µM; 65,000 compounds, 0.49% hits; AID 556, 2006;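 active = the 320 compounds with the highest percent inhibition in the single-dose primary screen, excluding strongly autofluorescent ones, cut at about 32% in these data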;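 also: kinetic rate of NADH fluorescence loss reporting ADP formed by the decarboxylase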
* = called active by the depositor; i = inactive; · = no result given; + = active, no number.

SMILES	PMK inhibit	Abs 340nm	Fluor 339 460	Spn MK inh	NADH coupling	DPM-DC inhibit
CCCn1nnc(NC(=O)c2ccco2)n1	6.0	1.05	1.12	9.0	9.0%	i
COC(=O)c1ccccc1NC1OC(=O)c2ccccc21 (stereo not given)	8.0	1.07	3*	0.0	12.0%	i
CCOC(=O)Nc1cc2c(C)cc(=O)oc2cc1C	9.0	1.03	3.6*	7.0	15.0%	i
Cc1c(C(=O)Nc2ccc3oc(-c4cccnc4)nc3c2)oc2ccccc12	8.0	1.14	3.81*	13.0	11.0%	·
O=C1CC(c2ccccc2)CC(O)=C1C=NCC1CCCO1 (stereo not given)	38.0*	1	1.11	25.0	21.0%	i
O=C(Nc1c(C(=O)Nc2cccc(F)c2)oc2ccccc12)c1ccc2c(c1)OCO2	6.0	1.1	5.01*	0.0	3.0%	·
CCC(=O)Nc1ccc2oc(-c3ccccc3Br)nc2c1	6.0	1.03	1.9	8.0	7.0%	i
O=C(COc1ccc2oc(-c3ccccc3)cc(=O)c2c1)NCc1ccco1	10.0	1.13	3.85*	5.0	8.0%	·
O=C(Nc1ccc(N2CCOCC2)c(Cl)c1)c1ncn[nH]1	11.0	1.03	1.06	6.0	6.0%	i
COCCCNC(=O)C(F)(F)C(F)(F)C(=O)NCCCOC	5.0	1.03	1.04	6.0	4.0%	i
Cc1ccc(-c2c(C#N)c(N)nc3c2CCCCC3)o1	5.0	1.06	2.04*	5.0	8.0%	i
O=C(c1coc(=O)c(Br)c1)N1CCOCC1	3.0	1.14	1.94	0.0	6.0%	i
Cc1csc(C(C#N)C(=O)c2cc3ccccc3o2)n1 (stereo not given)	11.0	1.13	1.08	8.0	9.0%	i
COc1ccc(C(=O)N2CCN(C(=O)CC(C)C)CC2)cc1OC	6.0	1.04	1.12	5.0	4.0%	i
CCn1c(N)c(C(=O)NC)sc1=S	7.0	1.09	1.04	29.0	13.0%	i
O=C(O)CNCC1COc2ccccc2O1 (stereo not given)	14.0	1.02	1.06	2.0	5.0%	i
CCOC(=O)CNc1c(-c2ccc(O)cc2)nc2ccc(Cl)cn12	5.0	1.06	1.8	6.0	7.0%	i
Nc1ncnc2oc(-c3ccco3)c(-c3ccco3)c12	3.0	1.02	2.4*	15.0	6.0%	·
CC(=O)c1cccc(NC(=O)c2ccc(Br)o2)c1	5.0	1.06	1.09	0.0	2.0%	i
C=CCn1c(=N)c(C(=O)OC)cc2c(=O)n3cccc(C)c3nc21	20.0	1.03	3.75*	2.0	11.0%	·
CCOc1ccc2[nH]c(=O)c(C(c3nnnn3C3CCCCC3)N3CCN(CC)CC3)cc2c1 (stereo not given)	0.0	1.05	3.74*	1.0	1.0%	·
CCOC(=O)C1CCCN(Cc2ccc3c(c2)OCO3)C1 (stereo not given)	0.0	1.04	1.08	0.0	0.0%	i
c1ccc2c(c1)[nH]c1c(NCC3CCCO3)ncnc12 (stereo not given)	10.0	1.09	2.78*	7.0	11.0%	i
CCN(CC)c1nc(N)c2c(N)n(-c3ccccc3C)c(=S)c(C#N)c2c1C#N	16.0	1.01	1.79	4.0	8.0%	i
CCOC(=O)C1CCCN(S(=O)(=O)c2cccc3cccnc23)C1 (stereo not given)	6.0	1.02	1.11	4.0	3.0%	i
SMILES	PMK inhibit	Abs 340nm	Fluor 339 460	Spn MK inh	NADH coupling	DPM-DC inhibit
O=C(NCCC1=CCCCC1)C1COc2ccccc2O1 (stereo not given)	12.0	0.99	1.09	4.0	5.0%	i
Cc1cc(C)n(-c2ccc(C(=O)Nc3nnc(C4CC4)s3)cc2)n1	15.0	1.08	0.94	1.0	8.0%	i
COc1cc2nc(NCCN3CCOCC3)n3nc(-c4ccccc4)nc3c2cc1OC	14.0	1.02	2.88*	7.0	11.0%	i
CC(C)Cn1c2nc3ccccc3nc2c2c(=O)n(CCN3CCOCC3)cnc21	9.0	1.1	3.52*	10.0	10.0%	·
CC(C)COc1ccc(-c2nnc(-c3ccncc3)o2)cc1	18.0	1.07	2.43*	10.0	16.0%	i
O=C(Cc1cccs1)Nc1nnc(-c2ccncc2)s1	4.0	1.11	2.21*	5.0	5.0%	·
Cc1cc(N(C)C)c(C#N)c(N2CCOCC2)n1	3.0	1.02	1.13	11.0	5.0%	i
CN(C)C(=O)CSc1cccc2cccnc12	6.0	1.04	3.85*	7.0	7.0%	·
COc1ccc(-c2c3c(=O)n(C)c(=O)n(C)c3cn2-c2ccccc2)cc1	16.0	1.02	3.82*	8.0	12.0%	·
Clc1ccc2oc(-c3ccccc3)nc2c1	0.0	1.02	1.06	5.0	2.0%	i
CCCn1c(-c2ccc(OC)cc2)nc2nc3ccccc3nc21	17.0	1.17	2.11*	6.0	12.0%	·
CN1CC(=O)NC1=NC(=O)C12CC3CC(CC(C3)C1)C2	11.0	1	0.6	0.0	17.0%	+
O=C(Nc1cccc(-c2cn3cccnc3n2)c1)c1ccc(Br)o1	13.0	1.07	5.25*	2.0	8.0%	·
O=C1NC(c2ccc3c(c2)OCO3)Oc2ccccc21 (stereo not given)	0.0	1.02	1.26	12.0	4.0%	i
CC(C)C(=O)Nc1cccc(-c2nc3ccccc3o2)c1	6.0	0.99	1.13	8.0	6.0%	i
COc1ccc(N(CC(=O)NCc2cccnc2)S(=O)(=O)c2c(C)nn(C)c2C)cc1	13.0	1.02	1.02	7.0	7.0%	i
CCOC(=O)c1oc2ccccc2c1NC(=O)c1ccc(S(=O)(=O)N2CCCC2)cc1	14.0	1.02	2.52*	7.0	7.0%	i
CCOCCOC(=O)C1=C(C)NC2=C(C(=O)CC(c3cccs3)C2)C1c1ccsc1 (stereo not given)	0.0	1.07	2.14*	4.0	2.0%	·
COc1ccc2cc(C(=O)NCc3ccco3)c(=Nc3ccc(C(=O)O)cc3)oc2c1	7.0	1.04	1.2	6.0	3.0%	i
CCOc1ccc(Cn2c(O)cc(=O)[nH]c2=O)cc1	9.0	1	1.06	0.0	3.0%	i
Nc1cc(C(=O)OCC(=O)NCc2ccco2)ccc1Cl	10.0	1.03	1.79	3.0	6.0%	i
Cc1ccc(-c2nc(CN(C)C)cc(CN(C)C)c2O)cc1	6.0	1.08	3.82*	10.0	8.0%	·
COCCn1c(-c2ccc(Cl)cc2)cnc1SCC(=O)NCc1cccs1	7.0	1	1.1	1.0	3.0%	i

From PubChem BioAssay
